The source of these data is PubChem BioAssay AID651710 (Broad Institute, 2012).

About 1,600 (0.44%) of roughly 360,000 compounds were called active. Shown is part of a subset that was picked to be rich in actives. Unmarked numbers belong to inactive results.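 The calls were made as follows: active = every replicate showing at least 50% inhibition; inconclusive = mean inhibition at least 50% but not in every replicate; inactive = the rest.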

In the experiment the target is DNA repair protein RAD52 homolog (Homo sapiens) (UniProt P43351). Put plainly: blockers of RAD52 strand annealing activity – biochemical, FRET, single point, set 2, primary screen (AID 651710). As to conditions: recombinant RAD52 DNA annealing, FRET fluorescence; at 18.7 µM; hits give high values.
Sequence of DNA repair protein RAD52 homolog (Homo sapiens) (P43351 whole entry, looked up): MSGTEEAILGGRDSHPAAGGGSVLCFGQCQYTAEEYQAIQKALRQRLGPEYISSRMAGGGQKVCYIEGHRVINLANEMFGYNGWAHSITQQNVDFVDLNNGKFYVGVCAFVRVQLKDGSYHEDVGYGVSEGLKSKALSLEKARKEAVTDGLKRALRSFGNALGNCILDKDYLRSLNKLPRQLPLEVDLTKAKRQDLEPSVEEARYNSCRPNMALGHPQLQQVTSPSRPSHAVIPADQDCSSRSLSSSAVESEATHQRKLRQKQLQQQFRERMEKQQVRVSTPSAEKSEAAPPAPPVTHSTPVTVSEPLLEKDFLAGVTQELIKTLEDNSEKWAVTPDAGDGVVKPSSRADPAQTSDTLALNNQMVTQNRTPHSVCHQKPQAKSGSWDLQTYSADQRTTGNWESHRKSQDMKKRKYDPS
As usually defined, the inhibition is the drop in the measured response relative to a control, in per cent. On to `CN(C)C(=O)c1cccc(-c2ccccc2[C@@H]2[C@@H](CO)N(C(=O)C3CCCCC3)[C@H]2C#N)c1`, for which the inhibition is 6.38%. With `CCN(CC)CCN(C(=O)c1ccc(N2C(=O)CCC2=O)cc1)c1nc2cc3c(cc2s1)OCO3`, the inhibition is 40.8%.

Consider `CC=Cc1ccc2n(c1=O)C[C@@H]1[C@@H](CO)[C@H](C(=O)N(C)C)[C@H]2N1CCc1ccccc1` (mixture of isomers), for which the inhibition is -10.1%.

`C/C=C/c1ccc(C2[C@H]3CNC[C@@H]2N3Cc2cccc(OC)c2)cc1` (stereo partly specified): the inhibition was -8.08%. For `COc1ccccc1C#Cc1ccc([C@@H]2[C@H](CO)N3CCCCN(C(=O)C4CCCC4)C[C@@H]23)cc1` the value was 71% (active); for `O=C(NCCN1CCOCC1)c1ccc2c(c1)N(Cc1cccc(Cl)c1)C(=O)c1ccccc1S2(=O)=O`, -15.4%; for `CN1CCC(CN)(N2CCN(c3ccccc3)CC2)CC1`, 83.9% (active).

As to `O=C1Nc2cc(C(=O)N3CCC(N4CCCCC4)CC3)ccc2S/C1=C\c1ccccc1`, the inhibition is 39.6%. On to `CO[C@H]1CN(C)C(=O)c2ccc(NC(=O)Nc3ccc(F)cc3)cc2OC[C@@H](C)NC[C@H]1C`, for which the inhibition is -5.12%.

Turning to `CN1C(=O)c2cc(NC(=O)C3CCOCC3)ccc2OC[C@@H]2O[C@H](CC(=O)NCc3ccccc3F)CC[C@H]21`, the inhibition was -6.2%. For `COc1ccc(S(=O)(=O)N2CC[C@@H]3[C@@H](CO)Nc4ccc(C#Cc5cccnc5)cc4[C@@H]32)cc1` the value was 0.847%; for `Cc1cccc(C(=O)OC(C)CN2CCN(C)CC2)c1` (stereo unspecified), -5.75%. With `CO[C@@H]1CN(C)C(=O)c2cc(NS(=O)(=O)c3cn(C)cn3)ccc2OC[C@@H](C)N(CCC(F)(F)F)C[C@H]1C`, the inhibition is 7.94%. Turning to `C[C@H](O)C#Cc1ccc([C@@H]2[C@H](CO)N3CCCCN(CC4CC4)C[C@@H]23)cc1`, the inhibition is 8.98%. The result for `Cc1noc(C)c1S(=O)(=O)Nc1ccc2c(c1)CC(=O)N([C@@H](C)CO)C[C@H](C)[C@H](CN(C)C(=O)Nc1ccccc1)O2` reads -0.934%; that for `CC(C)NC(=O)N1C[C@@H]2[C@H](c3ccccc31)[C@H](CO)N2C(=O)C1CCCC1`, 0.805%.

For `O=C(NCCN1CCOCC1)c1cccc(S(=O)(=O)Nc2ccc(F)cc2)c1`, the inhibition was 2.89%.

As to `CO[C@H]1CN(C)C(=O)c2ccc(NC(=O)c3cnccn3)cc2OC[C@H](C)N(C)C[C@@H]1C`, the inhibition is 2.76%.

As to `CN(C)C(=O)c1cccc(-c2cnc3c(NC=O)cc(-c4ccc(C(=O)N5CCOCC5)cc4)cn23)c1`, the inhibition was -29%.

With `COc1ccc(C#Cc2ccc3c(c2)[C@]2(C(=O)N3)[C@H](C(=O)N3CCCCCCC3)[C@H]3C(=O)O[C@H](c4ccccc4)[C@H](c4ccccc4)N3[C@@H]2c2ccc(O)cc2)cc1`, the inhibition is 0.035%. Consider `COc1ccc2c3c(n(C)c2c1)[C@@H](CO)NCC31CCN(CC2CC2)CC1`, for which the inhibition is 55.9% (active). For `O=C(Nc1ccccc1F)N[C@@H]1CC[C@H](CC(=O)N2CCCCC2)O[C@H]1CO` the value was -11.7%. As to `Cc1cc(N2CCN(C)CC2)nc2ccc(NC(=S)N3CCOCC3)cc12`, the inhibition is 46.4%.

For the compound `N#Cc1cccc(-c2ccc(C3[C@H]4CNC[C@@H]3N4Cc3cncnc3)cc2)c1` (stereo partly specified), the inhibition is -10.4%.

On to `COc1ccccc1C#Cc1ccc([C@H]2[C@H](CO)N3CCCCN(C(=O)C4CCC4)C[C@@H]23)cc1`, for which the inhibition was -21.5%. For `C[C@@H]1CCCCO[C@@H](CN(C)C)[C@@H](C)CN([C@H](C)CO)C(=O)c2cc(NC(=O)c3ccncc3)ccc2O1` the value was -19.4%. Consider `CCCNC(=O)N(C)C[C@H]1Oc2cc(C#CC(C)(C)O)ccc2S(=O)(=O)N([C@H](C)CO)C[C@@H]1C`, for which the inhibition was -3.15%. `CCCNC(=O)C[C@@H]1CC[C@@H]2[C@H](COc3ccc(NC(=O)C4CCOCC4)cc3C(=O)N2C)O1`: the inhibition was 8.28%. With `O=C(NCCN1CCN(Cc2ccccc2)CC1)c1cc2c(=O)[nH]c3ccccc3c2s1`, the inhibition was -32.4%. Regarding `S=C(NCCCc1cnc[nH]1)NCCCN(Cc1ccc(Cl)c(Cl)c1)c1ccc(Br)cn1`, the inhibition was -1.73%.

As for `CC(=O)c1cccc(-c2cnc3c(NC=O)cc(-c4cccc(C(=O)N(C)C)c4)cn23)c1`, the inhibition was -0.741%.

As to `CO[C@@H]1CN(C)C(=O)c2ccc(NC(=O)C3CC3)cc2OC[C@@H](C)N(Cc2ccncc2)C[C@@H]1C`, the inhibition was 17%. With `COCC#Cc1cnc2c(c1)C(=O)N([C@H](C)CO)C[C@H](C)[C@@H](CN(C)C(=O)Nc1cc(F)ccc1F)O2`, the inhibition was -15.1%. As to `CN(C)C(=O)C[C@@H]1C[C@H]2c3cc(NC(=O)Nc4ccccc4F)ccc3O[C@H]2[C@@H](CO)O1`, the inhibition was -10%. Take `O=C(Cc1ccccn1)N[C@H]1CC[C@@H](CC(=O)N2CCCCC2)O[C@@H]1CO`: the inhibition is -3.74%.

Regarding `Cc1ccc2c(c1)C1CN(C)CCC1N2S(=O)(=O)c1ccc(Oc2ccc([N+](=O)[O-])cc2)cc1` (stereo unspecified), the inhibition is 57.3% (active). Regarding `CO[C@@H]1CN(C)C(=O)c2cc(NC(=O)Nc3ccc4c(c3)OCO4)ccc2OC[C@@H](C)NC[C@@H]1C`, the inhibition is -75.6%. Regarding `COc1ccc2c3c([nH]c2c1)[C@H](CO)N(C(=O)c1ccncc1)CC31CCN(C(=O)c2ccncc2)CC1`, the inhibition is 2.16%. The result for `C[C@H](CO)N1C[C@H](C)[C@@H](CN(C)Cc2ccc(-c3ccccc3)cc2)Oc2ccc(NC(=O)CCCN(C)C)cc2CC1=O` reads 94% (active). Take `CC(=O)N(C)C[C@@H]1Oc2cc(-c3ccncc3)ccc2S(=O)(=O)N([C@@H](C)CO)C[C@H]1C`: the inhibition was 3.3%.

Take `COc1ccc(-c2ccc3c(c2)[C@@H]2[C@@H](CCN2C(=O)NC2CCCC2)[C@@H](CO)N3C)cc1`: the inhibition is -19%. On to `Cc1c(CCOC(=O)CC23CC4CC(CC(C)(C4)C2)C3)sc[n+]1Cc1ccc([N+](=O)[O-])cc1`, for which the inhibition was 57.8% (active). For the compound `CN(C)C(CNC(=O)c1ccc(OCc2cn3ccccc3n2)cc1)c1ccco1` (stereo unspecified), the inhibition was -13.9%. The result for `CCCNC(=O)N(C)C[C@@H]1Oc2ncc(C#CC(C)C)cc2C(=O)N([C@H](C)CO)C[C@H]1C` reads -2.25%; that for `CCCN(C)C[C@@H]1Oc2ncc(-c3cccc(C(=O)N(C)C)c3)cc2C(=O)N([C@H](C)CO)C[C@@H]1C`, -4.17%. With `Clc1ccc2nc(-c3ccccc3)nc(C(Cl)Cl)c2c1`, the inhibition is -10.7%. The result for `COc1ccc2c3c(n(C)c2c1)[C@@H](CO)NCC31CCN(CC2CCCC2)CC1` reads 37.5%; that for `Fc1ccc(-c2ccc(NCCN3CCOCC3)nn2)cc1`, -7.71%; that for `CCC1CCCCN1CCCNC(=O)c1cc2c(Cl)nc3ccccc3c2s1` (stereo unspecified), 64.2% (active). As to `CCS(=O)(=O)N1CCC2(CC1)CN[C@H](CO)c1c2c2ccc(OC)cc2n1C`, the inhibition was 5.49%. Take `CS(=O)(=O)N1[C@H](C#N)[C@H](c2ccc(C#CC3CC3)cc2)[C@H]1CO`: the inhibition is -26.1%.

For the compound `CN(C)CCNC(=O)c1ccc(-c2cn3c(-c4ccc(Oc5ccccc5)cc4)cnc3cn2)cc1`, the inhibition is 85.7% (active). Consider `CCN(C[C@@H]1[C@H](c2ccccc2)[C@@H](CO)N1CC1CC1)C(=O)c1ccccn1`, for which the inhibition is -2.51%. Turning to `CCN(CC)CCN(C(=O)c1ccc2c(c1)CCCC2)c1nc2c(OC)cccc2s1`, the inhibition is 53.9% (active). The result for `COc1cccc(NC(=O)N[C@H]2C=C[C@H](CC(=O)NCc3ccccn3)O[C@@H]2CO)c1` reads -25.9%; that for `CCN(CC)CCC(c1cc(OC)c(OC)c(OC)c1)c1c(OC)cc(OC)c2c(-c3ccccc3)cc(=O)oc12` (stereo unspecified), 46.3%; that for `N#Cc1ccc(-c2ccc([C@@H]3[C@@H](CO)N4C(=O)CNC[C@H]34)cc2)cc1`, 14.7%. For the compound `O=C(NC[C@H]1CC[C@H]2[C@H](CN2Cc2cccc(Cl)c2)O1)C1CC1`, the inhibition is -6.18%. Consider `CC(Nc1nc(N2CCN(CCO)CC2)nc2ccccc12)c1ccccc1` (stereo unspecified), for which the inhibition was -10.7%.

In the case of `COc1ccc(C#Cc2ccc3c(c2)[C@]2(C(=O)N3)[C@H](c3ccccc3OCCO)N3[C@H](c4ccccc4)[C@H](c4ccccc4)OC(=O)[C@H]3[C@@H]2C(=O)N2CCCCCCC2)cc1`, the inhibition was 55.6% (active). Consider `N#Cc1ccc(-c2ccc(C3[C@H]4CNC[C@@H]3N4S(=O)(=O)c3ccccc3F)cc2)cc1` (stereo partly specified), for which the inhibition is 28.8%.

As for `COCC(=O)N1CC(=O)N2[C@H](CO)[C@@H](c3ccc(-c4ccncc4)cc3)[C@H]2C1`, the inhibition was -7.77%. In the case of `COCC(=O)N1CC(=O)N2[C@H](C1)[C@H](c1ccc(C#CC3CCCCC3)cc1)[C@@H]2CO`, the inhibition is 6.1%. `C=Cn1cc[n+](CC(=O)c2ccc(OC)c(OC)c2)c1`: the inhibition is 98% (active).

Consider `CC(C)NC(=O)Nc1ccc2c(c1)CC(=O)N([C@H](C)CO)C[C@H](C)[C@@H](CN(C)C(=O)Nc1ccc(F)cc1)O2`, for which the inhibition was 16.5%. With `CC(C)NC(=O)Nc1ccc2c(c1)C(=O)N([C@@H](C)CO)C[C@H](C)[C@@H](CN(C)S(C)(=O)=O)O2`, the inhibition was -11%. For `CO[C@H]1CN(C)C(=O)c2cc(NC(=O)Nc3ccccc3)ccc2OC[C@@H](C)N(C(=O)Nc2c(C)noc2C)C[C@@H]1C`, the inhibition was 8.84%.

In the case of `O=C(Nc1ccccc1)[C@@H]1[C@@H](CO)[C@@H]2Cn3c(cccc3=O)[C@@H]2N1C(=O)C1CC1`, the inhibition is 2.14%. The result for `CC(=O)Nc1cc(-c2ccc(N3CCN(C)CC3)cc2)cn2c(-c3cccc(C(=O)N(C)C)c3)cnc12` reads 79.7% (active); that for `CCCN(C)C[C@@H]1OCCCC[C@@H](C)Oc2ccc(NC(=O)Nc3ccc(C(F)(F)F)cc3)cc2C(=O)N([C@H](C)CO)C[C@H]1C`, 61.7% (active); that for `Cn1c(=O)n(C)c2cc(C(=O)Nc3ccc(Br)cc3)ccc21`, -11.5%.
